We go through 16 compounds from PubChem BioAssay.

A short description of assay [1]: binders of probe aFSTL3 on microarray, primary screen, stem cell growth factor project, biochemical, small-molecule microarray, fluorescence 635/667 (AID 1064).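 Further: measures binding of the biotinylated anti-FSTL3 antibody to printed compounds.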 Particulars: higher = more signal.
Assay [2] in a line: binders from COS7 lysate, DM2A8 probe, primary screen, torsin A project, cell lysate, small-molecule microarray, fluorescence 635/667 (AID 1065). Particulars: higher = more signal, COS7 lysate expressing mutant human TOR1A.
Assay [3] is described as follows: binders of probe aFGF2 on microarray, primary screen, stem cell growth factor project, biochemical, small-molecule microarray, fluorescence 635/667 (AID 1067).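 Further: measures binding of biotinylated aFGF2 protein to printed compounds on slides; z-score merges feature fluorescence and signal-to-noise across triplicate slides.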 Particulars: higher = more signal.
Assay [4] can be described thus: binders of probe aFGF10 on microarray, primary screen, stem cell growth factor project, biochemical, small-molecule microarray, fluorescence 635/667 (AID 1071).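 Further: score merges 667 nm spot intensity and signal to noise from triplicate slides.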 Particulars: higher = more signal.
Assay [5] deals with Neurogenic locus notch homolog protein 2 (Homo sapiens) (UniProt Q04721). Briefly: Notch2 binders on small-molecule microarrays, primary screen, biochemical, small-molecule microarray, 635 nm fluorescence, stem cell growth factors (AID 1073). Particulars: Notch2 binding, higher = more signal.
For assay [6], the target named is Pro-neuregulin-1, membrane-bound isoform (Homo sapiens) (UniProt Q02297). Briefly: NRG1 binders on small-molecule microarrays, primary screen, psychiatric disease protein project, biochemical, small-molecule microarray, fluorescence 635/667 (AID 1075).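 Further: score combines 667 nm spot fluorescence with signal to noise.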 Particulars: NRG1 binding, 635 nm fluorescence, higher = more signal.
In assay [7] the test system is Neuregulin-1 EGF-like domain. Briefly: binders of neuregulin-1 EGF-like domain, primary screen, biochemical, small-molecule microarray, 635 nm fluorescence (AID 1081).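 Further: binding of the protein to compounds printed on small-molecule microarray slides.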 The conditions noted are these: small-molecule microarray binding, higher = more signal.
A short description of assay [8]: FRG1 promoter luciferase signal modulators, primary screen, FRG1 inhibition for FSHD, cell-based, C2C12 myotubes, firefly/Renilla luciferase, luminescence (AID 1084). Particulars: higher = more signal, called active from +8 up or from −8 down.
A short description of assay [9]: binders of probe aFST on microarray, primary screen, stem cell growth factor project, biochemical, small-molecule microarray, fluorescence 635/667 (AID 1086).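 Further: score merges 667 nm fluorescence with signal-to-noise of each printed compound spot.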 The conditions noted are these: higher = more signal.
Assay [10] can be described thus: binders of probe aHhip on microarray, primary screen, stem cell growth factor project, biochemical, small-molecule microarray, fluorescence 635/667 (AID 1087).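 Further: score merges spot fluorescence at 667nm with spot signal to noise ratio.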 Particulars: higher = more signal.

Activity calls are given as the source filed them.

Neurogenic locus notch homolog protein 2 (Homo sapiens), sequence (Q04721 whole entry, looked up, canonical isoform): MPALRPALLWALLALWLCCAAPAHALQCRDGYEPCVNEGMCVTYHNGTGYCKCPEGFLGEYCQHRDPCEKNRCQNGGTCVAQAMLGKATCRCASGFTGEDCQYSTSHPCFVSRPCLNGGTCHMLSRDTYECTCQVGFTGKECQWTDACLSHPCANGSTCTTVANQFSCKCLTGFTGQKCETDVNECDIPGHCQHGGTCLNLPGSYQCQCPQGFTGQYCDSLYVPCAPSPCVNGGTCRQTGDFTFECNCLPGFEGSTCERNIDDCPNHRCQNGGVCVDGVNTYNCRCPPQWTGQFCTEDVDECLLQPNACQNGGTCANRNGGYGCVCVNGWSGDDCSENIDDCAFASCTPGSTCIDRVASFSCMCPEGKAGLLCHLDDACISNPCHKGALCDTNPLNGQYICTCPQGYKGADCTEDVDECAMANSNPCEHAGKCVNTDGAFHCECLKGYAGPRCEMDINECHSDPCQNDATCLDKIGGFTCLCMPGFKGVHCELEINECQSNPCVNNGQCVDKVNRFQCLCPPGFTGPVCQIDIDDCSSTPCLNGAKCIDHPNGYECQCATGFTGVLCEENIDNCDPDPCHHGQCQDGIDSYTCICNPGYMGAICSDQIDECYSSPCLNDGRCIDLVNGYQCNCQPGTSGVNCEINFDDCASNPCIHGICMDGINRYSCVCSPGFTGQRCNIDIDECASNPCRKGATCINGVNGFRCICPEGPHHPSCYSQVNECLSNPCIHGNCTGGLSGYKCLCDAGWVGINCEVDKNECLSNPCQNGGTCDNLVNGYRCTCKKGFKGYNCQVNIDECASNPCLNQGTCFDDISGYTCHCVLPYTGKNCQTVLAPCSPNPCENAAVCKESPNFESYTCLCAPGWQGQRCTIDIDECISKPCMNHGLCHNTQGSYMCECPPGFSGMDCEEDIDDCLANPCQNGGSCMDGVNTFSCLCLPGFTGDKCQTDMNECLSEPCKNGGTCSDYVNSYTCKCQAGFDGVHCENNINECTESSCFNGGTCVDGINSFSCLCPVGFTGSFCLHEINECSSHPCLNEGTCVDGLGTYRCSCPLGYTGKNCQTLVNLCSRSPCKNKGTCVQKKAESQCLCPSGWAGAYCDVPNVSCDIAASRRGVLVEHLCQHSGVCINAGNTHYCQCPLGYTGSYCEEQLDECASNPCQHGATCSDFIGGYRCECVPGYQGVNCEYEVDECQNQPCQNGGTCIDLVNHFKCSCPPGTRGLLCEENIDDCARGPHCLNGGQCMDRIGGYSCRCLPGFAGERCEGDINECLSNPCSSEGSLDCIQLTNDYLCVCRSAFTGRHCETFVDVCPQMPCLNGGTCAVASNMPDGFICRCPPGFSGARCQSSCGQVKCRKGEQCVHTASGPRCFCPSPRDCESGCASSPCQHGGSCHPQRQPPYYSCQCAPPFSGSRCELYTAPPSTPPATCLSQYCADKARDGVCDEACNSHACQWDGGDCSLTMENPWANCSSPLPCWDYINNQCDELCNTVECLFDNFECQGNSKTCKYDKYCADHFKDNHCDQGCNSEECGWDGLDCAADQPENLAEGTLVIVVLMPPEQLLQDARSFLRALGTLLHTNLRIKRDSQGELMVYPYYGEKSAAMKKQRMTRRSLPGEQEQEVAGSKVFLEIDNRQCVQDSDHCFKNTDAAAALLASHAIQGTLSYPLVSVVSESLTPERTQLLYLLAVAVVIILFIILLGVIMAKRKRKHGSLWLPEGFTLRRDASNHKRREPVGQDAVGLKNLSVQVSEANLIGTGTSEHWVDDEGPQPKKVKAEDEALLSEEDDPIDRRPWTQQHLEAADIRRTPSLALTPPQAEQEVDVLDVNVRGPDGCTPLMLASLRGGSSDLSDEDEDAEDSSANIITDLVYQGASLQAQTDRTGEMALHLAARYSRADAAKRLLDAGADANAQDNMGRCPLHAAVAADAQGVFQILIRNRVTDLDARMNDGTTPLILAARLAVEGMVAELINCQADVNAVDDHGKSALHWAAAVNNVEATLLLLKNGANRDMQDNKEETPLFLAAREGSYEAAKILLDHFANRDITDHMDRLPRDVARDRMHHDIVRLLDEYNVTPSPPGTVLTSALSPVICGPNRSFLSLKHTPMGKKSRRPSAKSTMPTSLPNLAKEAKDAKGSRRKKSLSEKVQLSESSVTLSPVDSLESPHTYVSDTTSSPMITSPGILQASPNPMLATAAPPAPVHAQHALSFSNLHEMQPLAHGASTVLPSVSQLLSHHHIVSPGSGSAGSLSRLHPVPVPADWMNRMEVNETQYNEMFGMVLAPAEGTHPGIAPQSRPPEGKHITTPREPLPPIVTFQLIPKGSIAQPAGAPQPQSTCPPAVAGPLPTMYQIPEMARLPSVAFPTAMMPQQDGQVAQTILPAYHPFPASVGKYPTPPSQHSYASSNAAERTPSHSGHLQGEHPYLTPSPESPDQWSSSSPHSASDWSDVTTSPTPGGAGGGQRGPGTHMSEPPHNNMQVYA
Pro-neuregulin-1, membrane-bound isoform (Homo sapiens), sequence (Q02297 whole entry, looked up, the tested form may be a part, canonical isoform): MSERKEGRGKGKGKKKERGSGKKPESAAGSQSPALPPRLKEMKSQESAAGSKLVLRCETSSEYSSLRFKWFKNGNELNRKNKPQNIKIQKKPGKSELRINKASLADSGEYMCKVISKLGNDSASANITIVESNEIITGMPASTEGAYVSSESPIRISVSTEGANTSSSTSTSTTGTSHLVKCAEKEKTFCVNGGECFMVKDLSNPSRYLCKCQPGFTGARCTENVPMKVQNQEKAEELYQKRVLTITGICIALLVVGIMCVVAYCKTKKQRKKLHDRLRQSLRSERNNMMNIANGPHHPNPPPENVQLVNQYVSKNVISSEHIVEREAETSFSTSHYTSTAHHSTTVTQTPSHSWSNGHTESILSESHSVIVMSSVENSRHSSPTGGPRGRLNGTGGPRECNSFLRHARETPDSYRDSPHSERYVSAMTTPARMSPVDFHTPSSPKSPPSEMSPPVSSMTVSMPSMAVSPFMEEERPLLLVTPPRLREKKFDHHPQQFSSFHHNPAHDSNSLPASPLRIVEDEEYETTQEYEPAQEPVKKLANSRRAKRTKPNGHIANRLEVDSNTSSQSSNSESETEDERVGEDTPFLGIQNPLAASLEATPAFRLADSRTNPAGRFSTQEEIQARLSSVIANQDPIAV

In the case of `CC(C)=CCCC(C)=CC(O)C1C=CC2C(=O)N(c3ccccc3)C(=O)C2N1Nc1ccccc1F` (stereo not given), the composite z-score in [1] is -0.0417; in [2], -0.113; in [3], -0.138; in assay [4], 0.498; in [5], 0.765; in assay [6], 1.49. The composite z-score in assay [7] was 1.09; in assay [9], -0.174; in assay [10], -0.329. In addition, in assay [8], the z-score was 0.314 (inactive).

On to `CCCCC(=O)N(CCN1CCOCC1)[C@@H]1CC(C(=O)NCCO)=C[C@H](Oc2c(I)cc(CO)cc2OC)[C@H]1O`, for which the composite z-score is -0.725 in assay [1]; 0.151 in assay [2]; -0.146 in assay [3]; 0.511 in assay [4]; 0.555 in assay [5]; 0.171 in assay [6]. In addition, the results for the composite z-score in [7], in [9] and in assay [10] were 0.384, 0.0126 and -0.549, respectively. Moreover, in [8], the z-score is 0.912 (inactive).

For the compound `COc1ccc(C#Cc2ccc3c(c2)[C@]2(C(=O)N3)[C@H](C(=O)Nc3nc4ccccc4s3)[C@H]3C(=O)O[C@H](c4ccccc4)[C@H](c4ccccc4)N3[C@@H]2c2ccccc2OCCO)cc1`, the composite z-score in assay [1] is -0.0541; in [2], 0.125; in [3] it was -0.024; in assay [4], 0.313; in [5], 0.98; in assay [6], 0.907. The composite z-score was 0.919 in assay [7], 0.723 in assay [9] and 0.176 in assay [10]. Also, in assay [8], the z-score is 0.716 (inactive).

Regarding `COCCOC(=O)N1C(=O)[C@@]2(c3cc(C#CCC(C(=O)OC)C(=O)OC)ccc31)[C@H](c1ccc(O)cc1)N1[C@H](c3ccccc3)[C@H](c3ccccc3)OC(=O)[C@H]1[C@@H]2C(=O)NC[C@H](O)c1ccccc1`, the composite z-score was -0.32 in assay [1]; 0.63 in assay [2]; 0.0521 in assay [3]; 0.144 in assay [4]; 0.147 in assay [5]; 1.12 in assay [6]. Also, the composite z-score in [7] came to 1.04; in assay [9] it was 0.169; in assay [10], 0.0749. Also, the z-score in [8] is 1.15 (inactive).

Turning to `O=C1O[C@H](c2ccccc2)[C@H](c2ccccc2)N2[C@H]1[C@@H](C(=O)N1CCCCCCC1)[C@]1(C(=O)Nc3ccc(C#CC4(O)CCCCCC4)cc31)[C@H]2c1ccc(O)cc1`, the composite z-score worked out at 3.63 in assay [1]; 1.42 in assay [2]; 0.807 in assay [3]; 0.822 in [4]; 1.36 in assay [5]; 1.36 in assay [6]. The composite z-score in assay [7] was 1.2; in assay [9] it was 2.97; in assay [10], 0.697. In addition, the z-score in assay [8] was -2.46 (inactive).

Take `C=C(C)C1CCC(C(O)C2C=CC3C(=O)N(C)C(=O)C3N2Nc2cc(OC)c(OC)c(OC)c2)CC1` (stereo not given): the composite z-score in assay [1] turned out to be 0.735; in assay [2], 0.287; in [3], 0.115; in assay [4] it was 0.334; in assay [5], 1.57; in assay [6], 1.97. For the same compound, the composite z-score in assay [7] is 1.29; in [9], 1.07; in assay [10], -0.0296. Also, the z-score in assay [8] was 1.12 (inactive).

On to `CN1C(=O)[C@@]2(Cc3ccccc3)N=C(c3ccc(OCCCO)cc3)O[C@H]2c2ccccc21`, for which the composite z-score worked out at 0.331 in assay [1]; 0.295 in [2]; 0.0175 in assay [3]; 0.261 in assay [4]; 0.921 in [5]; 0.501 in assay [6]. The composite z-score in assay [7] is 1.21; in [9] it was 0.511; in assay [10] it was -0.156. Also, the z-score in assay [8] is -2.02 (inactive).

For `CN1C(=O)C2C=CC(C(O)c3ccc(I)cc3)N(Nc3ccccc3)C2C1=O` (stereo not given), the composite z-score in assay [1] turned out to be 0.131; in assay [2], 0.238; in assay [3] it was 0.0253; in assay [4], 0.846; in [5], 1.26; in assay [6] it was 1.56. Further, the composite z-score in assay [7] came out at 1.24; in assay [9] it was 0.942; in assay [10] it was 0.142. The z-score in assay [8] was 0.266 (inactive).

Regarding `C=CCNC(=O)[C@@H]1[C@H]2C(=O)O[C@H](c3ccccc3)[C@H](c3ccccc3)N2[C@H](c2ccc(OCCO)cc2)[C@@]12C(=O)N(C(=O)OCCOC)c1ccc(C#CCCO)cc12`, the composite z-score in assay [1] was -0.209; in assay [2] it was -0.28; in assay [3], -0.0203; in assay [4], 0.508; in [5], 1.33; in assay [6] it was 1.24. Besides, the composite z-score was 1.19 in [7], 0.273 in [9] and -0.164 in assay [10]. Also, in [8], the z-score was -0.0789 (inactive).

`Cc1cccc([C@H]2C[C@H]3C(Br)=C[C@@H]2C(=O)[C@]32CO2)c1`: the composite z-score in [1] is 0.165; in assay [2], 0.0316; in assay [3], -0.182; in assay [4] it was -0.228; in assay [5], -0.0632; in [6], -0.424. Moreover, the composite z-score in assay [7] was -0.779; in [9] it was -0.264; in assay [10], -0.0169. In addition, the z-score in [8] was 1.02 (inactive).

As for `CN1C(=O)[C@@H]2[C@@H](CC(COc3ccccc3)=C([C@H](O)CCc3ccccc3)[C@@H]2CO)C1=O`, the composite z-score in assay [1] is -0.138; in assay [2] it was 0.342; in assay [3], -0.103; in assay [4] it was -0.195; in assay [5], -0.492; in assay [6] it was -0.207. The values for the composite z-score in assay [7], in assay [9] and in assay [10] were -0.0233, -0.167 and -0.236, respectively. Further, the z-score in assay [8] is -2.39 (inactive).

`COC(=O)C1=CC(CCCO)=CC(c2ccc(CN3CCCC3)cc2)N(Cc2cc3c(cc2Br)OCO3)C=C1C(=O)OC` (stereo not given): the composite z-score was found to be 0.942 in assay [1]; 1.66 in assay [2]; 0.19 in assay [3]; 1.26 in assay [4]; 1.61 in [5]; 2.4 in assay [6]. Further, the values for the composite z-score in assay [7], in assay [9] and in assay [10] were 1.18, 1.97 and 0.0605, respectively. The z-score in [8] is 0.046 (inactive).

Take `C=C(COC)/C(=C/C[C@@H](OC(=O)c1ccncc1)c1ccccc1OCCO)c1cc(C(=O)OC)ccc1OC`: the composite z-score in [1] is 0.232; in [2], -0.72; in assay [3], -0.0718; in [4], 0.263; in assay [5], -0.381; in assay [6], -0.33. The composite z-score in [7] is 0.851; in [9] it was -0.3; in assay [10] it was -0.0645. In addition, in assay [8], the z-score was -1.87 (inactive).

In the case of `O=C(O)[C@@H]1C[C@@H]2C(=O)N3CCC[C@H]3C(=O)N2[C@@H]1c1cccc(OCCO)c1`, the composite z-score in assay [1] was found to be 3.06; in assay [2], 2.45; in assay [3], 0.588; in assay [4], 0.648; in [5], 1.7; in assay [6], 2.68. The composite z-score in assay [7] was 1.49; in assay [9] it was 3.21; in [10], 1.1. For the same compound, in [8], the z-score was 1.39 (inactive).

For the compound `COC(=O)[C@@]1(Cc2ccccc2)[C@H]2c3cc(C(=O)N4CCCC4)n(CCSCCO)c3C[C@H]2CN1C(=O)c1ccccc1`, the composite z-score in [1] was determined as 0.729; in assay [2] it was 0.773; in assay [3] it was 0.457; in assay [4], 0.525; in assay [5] it was 1.83; in assay [6], 1.66. Further, the composite z-score stood at 1.37 in [7], 0.894 in assay [9] and 0.189 in assay [10]. Also, the z-score in assay [8] was -0.906 (inactive).

With `C=C(COC)/C(=C/C[C@H](OC(C)=O)c1cccc(OCCO)c1)c1cnc2ccccc2c1`, the composite z-score in assay [1] was -0.194; in assay [2], 0.569; in [3] it was -0.0325; in assay [4], 1.05; in assay [5], 1.26; in [6] it was 0.743. For the same compound, the composite z-score in [7] is 1.11; in assay [9] it was 0.654; in assay [10] it was 0.107. The z-score in assay [8] is 1.46 (inactive).
